Data as given in PubChem BioAssay (NCATS).
Several values for one entry are separate records, joined by “and”; a condition that tells them apart may be missing. Equal values may be shown once. Results filed as inconclusive are left out. Activity calls are given as the source filed them. Unless noted, the call rests on the fitted dose curve.

Assays:
[1] = qHTS Assay for Lipid Storage Modulators (AID 1519); details: Drosophila S3 cells, BODIPY lipid droplet/cell ratio, laser cytometry, cells loaded with oleic acid; on activity change, negative = inhibition: on the % scale 0 is the no-effect control and ±100 the full control effect
Outline: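 Cells seeded at 5,000 per well were treated with compounds over a concentration series and loaded with oleic acid (400 uM, as added). Lipid droplet fluorescence (488 nm excitation, 500-530 nm channel) was read by laser-scanning cytometry and normalized to 20 uM Triacsin C.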

[2] = target: Alpha-galactosidase A (Homo sapiens) (UniProt P06280); test: Counterscreen for Glucocerebrosidase Inhibitors: qHTS Assay for Human alpha-Galactosidase at pH 4.5 (AID 992; active means well fitted curve in the direction sought with a large enough effect; an effect the other way counts as inactive or inconclusive; further: 0% is about no effect); details: purified enzyme, fluorogenic substrate; series mostly up to 76.9 µM
Outline: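 Enzyme at 2 nM final was combined with compound (0.7 nM to 77 uM) and 80 uM 4-methylumbelliferyl alpha-D-galactopyranoside in 50 mM citric acid, 0.005% Tween-20, pH 4.5. After 20 min at room temperature, fluorescence was read (Ex 365/Em 440 nm); AC50 came from Hill fits.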

[3] = target: alpha-glucosidase (Oryza sativa, rice) (UniProt Q653V4); test: Counterscreen for Glucocerebrosidase Inhibitors: qHTS Assay for Rice alpha-Glucosidase at pH 5.0 (AID 997; active means well fitted curve in the direction sought with a large enough effect; an effect the other way counts as inactive or inconclusive;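 further: 0% = full activity with enzyme and -100% = basal without enzyme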); details: rice alpha-glucosidase enzyme activity; series mostly up to 76.9 µM
Outline: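 Rice alpha-glucosidase (4 nM final) with 400 uM 4-methylumbelliferyl-alpha-D-glucopyranoside in citrate buffer pH 5.0, 20 min at room temperature, stopped at pH 10; fluorescence 365/440 nm, compounds 0.7 nM–77 uM, AC50 from Hill fits.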

[4] = Validation of Assay for Modulators of Lamin A Splicing (AID 1459; active means well fitted curve in the direction sought with a large enough effect in the signal ratio; the % refers to the signal ratio;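 further: cells exposed to compound for two days before reading; 0% is about no effect; ratio rise marks activators and ratio drop marks inhibitors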); details: Lamin A splicing dual RFP/GFP fluorescence reporter; series mostly up to 9.22 µM
Outline: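 Dual-reporter HeLa S3 line (lamin A-EGFP minigene, DsRed2) treated with compounds 48 hrs, 0.5% DMSO final. Endpoint: EGFP/DsRed2 total intensity ratio from laser-scanning microplate cytometry.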

[5] = measured here: cell count channel max response
[6] = measured here: lipid channel max response

Chain of Alpha-galactosidase A (Homo sapiens) (P06280 whole entry, looked up): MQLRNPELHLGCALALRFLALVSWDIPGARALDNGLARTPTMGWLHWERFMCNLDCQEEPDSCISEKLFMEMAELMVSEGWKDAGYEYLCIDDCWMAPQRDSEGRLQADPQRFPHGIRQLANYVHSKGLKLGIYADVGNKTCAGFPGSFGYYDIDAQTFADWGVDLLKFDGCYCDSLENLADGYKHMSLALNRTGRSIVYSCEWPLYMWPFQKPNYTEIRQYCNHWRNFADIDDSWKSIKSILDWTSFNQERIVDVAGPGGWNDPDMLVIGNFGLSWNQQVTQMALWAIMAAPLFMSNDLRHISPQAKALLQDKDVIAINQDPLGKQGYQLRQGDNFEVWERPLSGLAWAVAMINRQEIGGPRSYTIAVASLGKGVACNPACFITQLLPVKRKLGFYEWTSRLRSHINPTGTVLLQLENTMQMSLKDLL

SMILES	activity change, negative = inhibition ([1]; at 57.5 µM (top of the series))	max response [1, 5]	max response [1, 6]	outcome [2]	outcome [3]	activity change, negative = inhibition ([1]; at 25.7 µM (top of the series))	outcome [4]
CNC1(C)C2CCC(C2)C1(C)C (stereo unspecified)	2.62% (inactive)	45.4%	47.5%				
Nc1c2c(nc3ccccc13)CCCC2O (stereo unspecified)	0.679% (inactive) and 0.738% (inactive)	14.7% and -14.6%	13.3% and -15.3%				
O=C(O)CN(CCOCCOCCN(CC(=O)O)CC(=O)O)CC(=O)O	0.929% (inactive)	-9.11%	-9.56%	inactive	inactive		
CCCCNc1c(C(=O)OCC)c(C)nc2c1cnn2CC	-16.8% (inactive)	-19.5% and -31.7%	-18.5% and -43.9%	inactive	inactive	-0.42% (inactive)	
CCN(CC)CCNC(=O)c1cc(S(C)(=O)=O)ccc1OC	7.41% (inactive) and 1.69% (inactive)	-4.82% and 19.9% and -18.4%	-8.3% and 33.5% and -17.4%	inactive	inactive	-2.02% (inactive)	
C[N+](C)(C)CCOC(N)=O		10.4%	11.4%	inactive	inactive	1.99% (inactive)	
CC(C)(Oc1ccc(CCNC(=O)c2ccc(Cl)cc2)cc1)C(=O)O		-0.576%	-0.58%			-0.881% (inactive)	
CC(C)NNC(=O)c1ccncc1	6.45% (inactive) and -0.103% (inactive)	4.18% and 16.8% and -20.6%	1.65% and 27.2% and -21.8%	inactive	inactive	-0.171% (inactive)	
CC[N+](C)(C)c1cccc(O)c1	8.9% (inactive) and 0.601% (inactive)	22.3% and 9.17% and -28.2%	23.6% and 20.6% and -27.6%	inactive	inactive	1% (inactive)	
NC(Cc1ccc(Cl)cc1)C(=O)O (stereo unspecified)	7.45% (inactive)	16.7%	25.4%				
Cc1ccc(/C(=C\CN2CCCC2)c2ccccn2)cc1	3.64% (inactive) and 0.151% (inactive)	7.98% and 15.3%	14.1% and 15.5%				
CCn1cc(C(=O)O)c(=O)c2cc3c(cc21)OCO3	2.77% (inactive)	12% and 70.6%	10.4% and 75.7%	inactive	inactive	-1.05% (inactive)	
CN(C)CCCN1c2ccccc2Sc2ccccc21	7.75% (inactive) and 0.211% (inactive)	-16.2% and -4.1% and -25%	-14.8% and 2.83% and -21.3%	inactive	inactive	0.5% (inactive)	
CC(=O)Nc1nnc(S(N)(=O)=O)s1	-0.868% (inactive)	6.43% and 19.5%	5.21% and 17%	inactive	inactive	-1.69% (inactive)	
CN(C(=O)CCCOc1ccc2[nH]c(=O)ccc2c1)C1CCCCC1				inactive	inactive		inactive
CN(C)CCN(Cc1cccs1)c1ccccn1	3.3% (inactive)	2.28% and 15.7%	3.57% and 22%	inactive	inactive	0.542% (inactive)	
